Where “and” joins values, the source holds several entries; their conditions need not be identical. Identical values can stand only once. Inconclusive results are not listed. Calls of active or inactive are those of the source. Unless noted, calls follow the shape of the dose curve; as a rule, active = well fitted curve in the direction sought with a large enough effect; inconclusive = small, poorly fitted or top-dose-only effect, or another doubt; inactive = no such curve, though single readings can be large; an effect the other way counts as inactive or inconclusive.
Assays:
[1] = target: Arylsulfatase A (Homo sapiens) (UniProt P15289); experiment: qHTS screen for enhancers of Arylsulfatase A (ASA1): LOPAC Validation Assay (AID 720538)
Procedure, shortened: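 MLD patient fibroblasts (SV40, ASA-I179S), 1536-well; adhere 6 hrs; cpd 48h, 37 degree C, 5% CO2; pNCS 0.5mM final in lysis buffer, 14h RT; stop 1N NaOH final; fluor. Ex525/Em598.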

[2] = qHTS for compounds that reverse cellular toxicity of Amyloid beta (A-beta) peptide in yeast: LOPAC Validation Assay (AID 720559);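 also: plate controls were DMSO for no effect and equimolar ferric chloride plus clioquinol rescue for full effect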
Procedure, shortened: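 Medium dispensed, compounds pinned, A-beta yeast suspension added; plates held at 30 C for 48 hr; absorbance measured at 600 nm to gauge growth; values scaled between DMSO and FeCl3/clioquinol (equimolar) controls.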

[3] = qHTS for Activators of Parkin Expression: LOPAC Validation Assay (FLuc Reporter) (AID 720573)
Procedure, shortened: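 Cells seeded, 24 h; compounds pinned, 7-pt dose response; 24 h at 37 C/5% CO2; volume reduced; FLuc reagent 10 min RT; luminescence read. Normalization: DMSO = 0, positive control = 100%.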

[4] = target: T1, Hexokinase-4 (Homo sapiens) + Glucokinase regulatory protein (Homo sapiens) (UniProt P35557+Q14397); experiment: qHTS assay for inhibitors of recombinant human GCK-GKRP interaction: Diaphorase-coupled assay (AID 743205)
Procedure, shortened: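 25 mM Hepes pH 7.6, 5 mM glucose, 0.4 mM ATP, 4 U/ml G6PDH; 10 nM each GST-GCK/FLAG-GKRP. Kinetic fluorescence read, 1/min × 30 min. Normalized: DMSO ± enzyme = max/min.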

[5] = target: T1, Hexokinase-4 (Homo sapiens) + Glucokinase regulatory protein (Homo sapiens); experiment: qHTS assay for inhibitors of recombinant human GCK-GKRP interaction: ADP-Glo assay (AID 743206);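 also: plate controls were DMSO plus enzyme for no effect and no enzyme for full effect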
Procedure, shortened: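 GST-GCK and FLAG-GKRP (15 nM each in the dispensed mix, with 2 uM S6P) react with 0.4 mM ATP and 5 mM glucose (final) in Hepes pH 7.6 for 60 min at room temperature. ADP is measured by ADP-Glo luminescence.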

[6] = target: T1, Hexokinase-4 (Homo sapiens) + Glucokinase regulatory protein (Homo sapiens); experiment: qHTS assay for inhibitors of recombinant human GCK-GKRP interaction: HTRF assay (AID 743207); also: potency is read from the fitted curve at half-maximal effect
Procedure, shortened: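 5 nM GST-GCK + 5 nM FLAG-GKRP + 2 uM S6P, pH 7.1 buffer (25 mM Hepes, 2 mM MgCl2, 25 mM KCl, 1 mM DTT, Tween/BSA); pin-transferred cpd; anti-FLAG XL665/anti-GST K; 60 min RT; HTRF.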

[7] = qHTS Assay for Identifying Gametocytocidal Compounds (AID 743244); also: potency is read from the fitted curve at half-maximal effect;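 as to max response: % is scaled to controls: 0 for no effect and ±100 for the full control effect; actives lower the fluorescent signal which means gametocytes are killed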; settings: P. falciparum 3D7 stage III-V gametocytes, alamarBlue, 72 h; max response: stronger effect = lower value
Procedure, shortened: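 Fluorescence at Ex 525/Em 598 nm, recorded 24 h after alamarBlue addition, reports residual metabolic activity of 3D7 gametocytes (stages III–V) following 72 h compound exposure at 37 °C, 5% CO2.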

[8] = qHTS for Activators of Parkin Expression: LOPAC Validation Assay (NLuc Reporter) (AID 720572)
Procedure, shortened: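 Neuronal line stably carrying a FLuc/NLuc coincidence reporter under the Parkin promoter, seeded 24 h, then dosed in 7-point series for 24 h at 37 C. NLuc luminescence read after FLuc; normalized to DMSO and positive control (100%).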

[9] = qHTS assay for small molecule agonists of the antioxidant response element (ARE) signaling pathway measured by Nrf2-dependant transcriptional activity (AID 720636; active = well fitted curve in the direction sought with a large enough effect in the repeat runs; an effect the other way counts as inactive or inconclusive; also: % of control where 0% means no effect)
Procedure, shortened: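 Nrf2-dependent transcription read as ONE-Glo luciferase signal from ARE-luc HepG2 reporter cells after 16 hr compound treatment at 37 C, 5% CO2, in assay medium with 1% dialyzed FBS.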

[10] = qHTS assay for small molecule agonists of the antioxidant response element (ARE) signaling pathway measured by Nrf2-dependant transcriptional activity - cell viability counter screen (AID 720653; active = well fitted curve in the direction sought with a large enough effect in the repeat runs; an effect the other way counts as inactive or inconclusive; also: % is scaled to controls: 0 for no effect and ±100 for the full control effect); settings: ARE-bla HepG2 viability, CellTiter-Glo ATP luminescence, 16 h; max response: stronger effect = lower value
Procedure, shortened: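 ARE-bla HepG2 cells (2,000/well) rested 5 hrs at 37C/5% CO2, then exposed to compounds in DMSO for 16 hrs. Viability was read in the same wells as intracellular ATP by luminescence, 30 min at room temperature after reagent addition.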

[11] = qHTS assay for cell viability of HEK293 cells (AID 743288); settings: ATP luminescence (CellTiter-Glo), 18 h; max response: stronger effect = lower value; also: % is scaled to controls: 0 for no effect and ±100 for the full control effect; nearly all actives have a fitted effect of over 50% in size
Procedure, shortened: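 HEK293 parental, 2,000 cells/well; ≥5 h pre-incubation 37 C; pintool compound addition; 18 h, 37 C; CellTiter-Glo 30 min RT; luminescence read.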

[12] = qHTS assay for cell viability of the p53RE-bla HCT-116 cell line (AID 743292); also: % is scaled to controls: 0 for no effect and ±100 for the full control effect; nearly all actives have a fitted effect of over 55% in size
Procedure, shortened: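 ATP-based luminescent viability (CellTiter-Glo, 30 min RT) after 16 h compound treatment at 37 C of p53RE-bla HCT-116 cells, seeded at 4,000 cells/well and rested 5 h before dosing.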

[13] = qHTS assay for small molecule antagonists of the retinoid-related orphan receptor gamma (ROR-gamma) signaling pathway - cell viability counter screen (AID 720652; active = well fitted curve in the direction sought with a large enough effect in the repeat runs; an effect the other way counts as inactive or inconclusive;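 also: CHO reporter cells with doxycycline-induced ROR-gamma expression; compound exposure lasted 16 hr before ATP read; % is scaled to controls: 0 for no effect and ±100 for the full control effect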)
Procedure, shortened: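 Cytotoxicity is quantified via intracellular ATP (CellTiter-Glo luminescence) in doxycycline-induced CHO ROR response element-luciferase reporter cells treated with compound for 16 hr at 37 C, 5% CO2.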

[14] = qHTS profiling for inhibitors of Plasmodium falciparum (HB3) proliferation (AID 743324); settings: Plasmodium falciparum HB3 blood-stage proliferation; at 28.7 µM (top of the series);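 also: 100% = DMSO vehicle wells and 0% = artemisinin-treated control wells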
Procedure, shortened: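 P. falciparum HB3 grown in erythrocytes (0.3% parasitemia, 2.5% hematocrit final) with compound for 72 h at 37 C, 5% CO2. Parasite DNA detected by SYBR Green after saponin/triton lysis overnight; normalized to 0.29 uM artemisinin and DMSO.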

[15] = qHTS profiling of the MIPE4 collection as inhibitors of Plasmodium falciparum (3D7) proliferation (AID 743344; call rule not given here;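 also: scaled between DMSO vehicle wells and 0.29 µM artemisinin as full inhibition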); settings: P. falciparum 3D7 in erythrocytes, SYBR Green DNA fluorescence, 72 h; at 28.5 µM (top of the series)
Procedure, shortened: (§1)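 Erythrocytes infected with P. falciparum (0.3% parasitemia, 2.5% hematocrit) incubated with compounds 72 h at 37 C, 5% CO2. Lysis with saponin/Triton buffer containing SYBR Green I, overnight at room temperature in the dark; DNA fluorescence (485/535 nm) normalised to 0.29 uM artemisinin and DMSO.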

[16] = qHTS profiling of the MIPE4 collection as inhibitors of Plasmodium falciparum (DD2) proliferation (AID 743345; call rule not given here); settings: P. falciparum Dd2 in erythrocytes, SYBR Green DNA, 72 h; at 28.5 µM (top of the series)
Procedure, shortened: as §1

[17] = qHTS profiling of the MIPE4 collection as inhibitors of Plasmodium falciparum (DD2) proliferation (Rep 2) (AID 743346; call rule not given here); settings: P. falciparum Dd2 in erythrocytes, SYBR Green DNA, 72 h; at 28.5 µM (top of the series)
Procedure, shortened: as §1

Arylsulfatase A (Homo sapiens), sequence (P15289 whole entry, looked up): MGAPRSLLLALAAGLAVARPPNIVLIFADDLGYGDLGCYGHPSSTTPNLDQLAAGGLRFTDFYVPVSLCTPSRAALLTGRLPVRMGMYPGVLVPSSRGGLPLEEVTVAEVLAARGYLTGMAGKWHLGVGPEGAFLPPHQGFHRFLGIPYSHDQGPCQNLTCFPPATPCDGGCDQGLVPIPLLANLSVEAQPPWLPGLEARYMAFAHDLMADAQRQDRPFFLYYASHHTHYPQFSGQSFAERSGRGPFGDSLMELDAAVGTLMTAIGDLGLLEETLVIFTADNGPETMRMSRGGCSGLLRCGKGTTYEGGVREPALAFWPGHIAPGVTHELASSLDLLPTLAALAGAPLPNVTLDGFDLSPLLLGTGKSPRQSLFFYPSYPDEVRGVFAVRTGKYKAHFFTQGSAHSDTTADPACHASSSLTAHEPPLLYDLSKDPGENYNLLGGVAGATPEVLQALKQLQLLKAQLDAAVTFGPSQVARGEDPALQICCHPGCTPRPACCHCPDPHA
T1 sequence (P35557 whole entry, looked up): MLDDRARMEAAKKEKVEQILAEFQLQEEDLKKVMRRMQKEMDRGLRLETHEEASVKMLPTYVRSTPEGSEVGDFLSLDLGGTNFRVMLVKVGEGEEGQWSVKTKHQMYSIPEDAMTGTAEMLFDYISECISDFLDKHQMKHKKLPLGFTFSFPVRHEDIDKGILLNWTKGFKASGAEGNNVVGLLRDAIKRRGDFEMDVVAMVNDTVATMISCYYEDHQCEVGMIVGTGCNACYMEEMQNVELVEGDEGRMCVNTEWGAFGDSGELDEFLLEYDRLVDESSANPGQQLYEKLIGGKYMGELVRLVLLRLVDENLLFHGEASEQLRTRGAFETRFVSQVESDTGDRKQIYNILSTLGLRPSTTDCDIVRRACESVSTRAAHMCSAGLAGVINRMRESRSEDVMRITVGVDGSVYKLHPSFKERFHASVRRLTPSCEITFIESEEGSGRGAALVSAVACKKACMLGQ
T1 sequence (Q14397 whole entry, looked up): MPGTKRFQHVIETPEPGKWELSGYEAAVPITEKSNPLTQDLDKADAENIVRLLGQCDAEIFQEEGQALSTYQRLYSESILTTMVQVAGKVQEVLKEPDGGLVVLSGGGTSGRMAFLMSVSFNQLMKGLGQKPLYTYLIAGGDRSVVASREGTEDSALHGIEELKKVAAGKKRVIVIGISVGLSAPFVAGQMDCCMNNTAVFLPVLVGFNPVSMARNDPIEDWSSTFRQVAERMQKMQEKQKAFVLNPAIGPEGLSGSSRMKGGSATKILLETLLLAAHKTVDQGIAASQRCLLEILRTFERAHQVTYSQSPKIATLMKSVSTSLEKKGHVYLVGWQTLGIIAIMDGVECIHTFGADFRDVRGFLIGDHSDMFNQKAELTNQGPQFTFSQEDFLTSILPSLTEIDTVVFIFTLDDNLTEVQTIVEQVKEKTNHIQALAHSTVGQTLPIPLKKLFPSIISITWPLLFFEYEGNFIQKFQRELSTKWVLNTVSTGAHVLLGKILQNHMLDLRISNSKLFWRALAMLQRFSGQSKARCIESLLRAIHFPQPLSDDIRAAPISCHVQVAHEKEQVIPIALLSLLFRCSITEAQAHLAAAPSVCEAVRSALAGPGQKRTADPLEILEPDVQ

CCCC(C(=O)OCCN(CC)CC)(c1ccccc1)c1ccccc1
inactive: Potency [1] | outcome [2] | outcome [3] | outcome [4] | outcome [5] | Potency [6] | max response [7] -0.916%

Cc1ccc(/C(=C\CN2CCCC2)c2ccccn2)cc1
inactive: Potency [1] | outcome [2] | Potency [8] | outcome [3] | max response [7] 24.5% and 21.6%

COC(=O)C1=C(C)NC(C)=C(C(=O)OCCN(C)Cc2ccccc2)C1c1cccc([N+](=O)[O-])c1 (stereo unspecified)
inactive: Potency [1] | outcome [2] | outcome [3]

CCN(CC)CC(=O)Nc1c(C)cccc1C
inactive: Potency [1] | outcome [2] | outcome [3] | outcome [4] | outcome [5] | Potency [6] | max response [7] 0.639% and 6.44%

CN(C(=O)CCCOc1ccc2[nH]c(=O)ccc2c1)C1CCCCC1
inactive: Potency [1] | outcome [2] | Potency [8] | outcome [3] | outcome [4] | outcome [5] | Potency [6] | max response [7] -2.24% and 11%

COCCCC/C(=N\OCCN)c1ccc(C(F)(F)F)cc1
inactive: Potency [1] | outcome [2] | Potency [8] | outcome [3] | outcome [5] | Potency [6] | max response [7] 20.1%

CC(=O)Oc1cc(C(C)C)c(OCCN(C)C)cc1C
inactive: Potency [1] | outcome [2] | outcome [3] | outcome [4] | outcome [5] | Potency [6] | max response [7] 14.5% and 12.4%

CC(=O)OC(C)C[N+](C)(C)C (stereo unspecified)
inactive: Potency [1] | outcome [2] | Potency [8] | outcome [3] | outcome [5] | Potency [6] | max response [7] -4.19% and 23.1%

CC(C)(Oc1ccc(CCNC(=O)c2ccc(Cl)cc2)cc1)C(=O)O
inactive: Potency [1] | outcome [2] | outcome [3] | outcome [9] | max response [10] -11.9% | outcome [4] | outcome [5] | Potency [6] | max response [7] 5.91% and 17.9% | max response [11] -0.154% | outcome [12]

Nc1c2c(nc3ccccc13)CCCC2O (stereo unspecified)
inactive: Potency [1] | outcome [2] | Potency [8] | outcome [3] | outcome [5] | Potency [6] | max response [7] -3.49% and -6.56%

CCCCCN(CCCCC)C(=O)C(CCC(=O)O)NC(=O)c1ccc(Cl)c(Cl)c1 (stereo unspecified)
inactive: Potency [1] | outcome [2] | Potency [8] | outcome [3] | outcome [5] | Potency [6] | max response [7] 10.8% and 16.9%

CN=C(NC#N)NCCSCc1nc[nH]c1C
inactive: outcome [13]

O=c1[nH]c(=O)n([C@H]2C[C@H](O)[C@@H](CO)O2)cc1Br
inactive: outcome [13]

CNCCC(Oc1ccccc1OC)c1ccccc1 (stereo unspecified)
91.8%: remaining proliferation (% of control), lower = more inhibition [14]

NC(=O)c1ncn([C@@H]2O[C@H](CO)[C@@H](O)[C@H]2O)c1O
inactive: outcome [2] | Potency [8] | outcome [3] | outcome [4] | outcome [5] | Potency [6] | max response [7] 13.6%

NC1=NCC2c3ccccc3Cc3ccccc3N12 (stereo unspecified)
inactive: outcome [2] | Potency [8] | outcome [3] | outcome [4] | outcome [5] | Potency [6] | max response [7] -4.93% and 13.9%

C#CCN(C)CCCOc1ccc(Cl)cc1Cl
inactive: outcome [2] | Potency [8] | outcome [4] | outcome [5] | Potency [6] | max response [7] -2.39% and 17.1%

CSc1ccc(C(=O)c2[nH]c(=O)[nH]c2C)cc1
inactive: outcome [5] | Potency [6] | max response [7] 9.34% and 5.87%

COc1cc2c(cc1OC)-c1cc(=Nc3c(C)cc(C)cc3C)n(C)c(=O)n1CC2
inactive: outcome [2] | outcome [3] | outcome [5] | Potency [6] | max response [7] 25.2%

CCN1CCC[C@H]1CNC(=O)c1c(O)c(Cl)cc(Cl)c1OC
inactive: outcome [2] | outcome [3] | outcome [4] | outcome [5] | Potency [6] | max response [7] 5.28% and 32.3%

O=C(O)CN(CCOCCOCCN(CC(=O)O)CC(=O)O)CC(=O)O
inactive: outcome [2] | outcome [3] | outcome [4] | outcome [5] | Potency [6] | max response [7] -5.05% and 25.1%

C[C@H](CS)C(=O)N1CCC[C@H]1C(=O)O
inactive: outcome [2] | Potency [8] | outcome [3] | outcome [5] | Potency [6] | max response [7] -9.05% and 12%

CCCCOCCOCCOCc1cc2c(cc1CCC)OCO2
inactive: outcome [9] | outcome [13] | max response [10] -10.7% and -4.66% | max response [7] 3.05% | max response [11] -11.4% and -13.4% | outcome [12]

CN(C)C(=O)Oc1cccc([N+](C)(C)C)c1
inactive: outcome [2] | Potency [8] | outcome [3] | outcome [5] | Potency [6] | max response [7] 5.44% and 20.8%

O=C1NCN(c2ccccc2)C12CCN(CCCC(c1ccc(F)cc1)c1ccc(F)cc1)CC2
inactive: outcome [2] | Potency [8] | outcome [3] | outcome [4] | outcome [5] | Potency [6]
5.05%: parasite growth, % of DMSO control [15]
9.4%: parasite growth remaining, % of DMSO control (lower = more inhibition) [16]
active: Potency [7] 10 µM
11.8%: parasite growth, % of control (lower = inhibition) [17]

CCc1c(C)[nH]c2c1C(=O)C(CN1CCOCC1)CC2 (stereo unspecified)
inactive: outcome [2] | outcome [3] | outcome [5] | Potency [6] | max response [7] 2.02% and 26.2%

C[C@]12CCC(=O)C=C1CC[C@@H]1[C@@H]2CC[C@@]2(C)[C@H]1CC[C@]2(O)C(=O)CO
inactive: outcome [2] | Potency [8] | outcome [3] | outcome [4] | outcome [5] | Potency [6] | max response [7] -4.53% and -8.22%

CN(C)[C@@H]1C(=O)C(C(N)=O)=C(O)[C@@]2(O)C(=O)C3=C(O)c4c(O)ccc(Cl)c4[C@@H](O)[C@H]3C[C@@H]12
inactive: outcome [2] | Potency [8] | outcome [3] | outcome [4] | outcome [5] | max response [7] -7.62% and 22.4%
active: Potency [6] 12.6 µM
